Data reported in PubChem BioAssay (NCATS).
Results filed as inconclusive are left out. Entries that show only a call come without a potency. Activity calls are given as the source filed them. Unless noted, calls follow the shape of the dose curve; as a rule, active = well fitted curve in the direction sought with a large enough effect; inconclusive = small, poorly fitted or top-dose-only effect, or another doubt; inactive = no such curve, though single readings can be large; an effect the other way counts as inactive or inconclusive.

Key:
[1] = molecular target: Atrial natriuretic peptide receptor 2 (Homo sapiens) (UniProt P20594); test: Natriuretic polypeptide receptor (hNpr2) antagonism - Pilot subtype selectivity assay (AID 1347050; calls by dose curve; also: potency is read from the fitted curve at half-maximal effect); conditions: NPR2-expressing cells, cGMP antagonist-mode read-out; series mostly up to 38.3 µM
Chain of Atrial natriuretic peptide receptor 2 (Homo sapiens) (P20594 whole entry, looked up): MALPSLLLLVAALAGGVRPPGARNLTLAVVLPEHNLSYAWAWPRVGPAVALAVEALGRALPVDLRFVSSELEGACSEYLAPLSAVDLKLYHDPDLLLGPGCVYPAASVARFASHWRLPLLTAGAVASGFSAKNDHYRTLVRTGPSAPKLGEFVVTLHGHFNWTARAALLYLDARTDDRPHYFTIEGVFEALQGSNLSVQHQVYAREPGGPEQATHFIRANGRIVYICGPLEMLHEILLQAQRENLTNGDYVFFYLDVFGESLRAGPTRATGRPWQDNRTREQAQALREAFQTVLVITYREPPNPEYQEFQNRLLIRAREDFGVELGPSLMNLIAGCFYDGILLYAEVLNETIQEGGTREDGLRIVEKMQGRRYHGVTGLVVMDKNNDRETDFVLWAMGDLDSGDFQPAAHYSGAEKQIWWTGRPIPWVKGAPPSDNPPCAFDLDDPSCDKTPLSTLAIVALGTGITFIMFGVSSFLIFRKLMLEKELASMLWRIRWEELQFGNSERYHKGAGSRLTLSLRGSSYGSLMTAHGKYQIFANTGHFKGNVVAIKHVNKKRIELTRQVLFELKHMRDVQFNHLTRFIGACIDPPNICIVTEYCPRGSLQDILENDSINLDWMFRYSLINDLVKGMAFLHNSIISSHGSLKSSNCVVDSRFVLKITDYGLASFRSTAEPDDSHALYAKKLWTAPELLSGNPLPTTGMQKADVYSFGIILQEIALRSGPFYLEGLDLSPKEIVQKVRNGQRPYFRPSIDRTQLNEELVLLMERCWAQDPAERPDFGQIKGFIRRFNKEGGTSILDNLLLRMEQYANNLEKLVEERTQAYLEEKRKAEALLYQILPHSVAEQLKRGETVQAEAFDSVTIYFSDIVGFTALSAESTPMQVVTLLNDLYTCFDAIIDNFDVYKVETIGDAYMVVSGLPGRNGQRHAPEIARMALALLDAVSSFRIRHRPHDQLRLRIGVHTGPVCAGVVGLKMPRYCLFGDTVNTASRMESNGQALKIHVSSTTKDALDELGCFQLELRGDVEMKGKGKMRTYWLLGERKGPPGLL
Procedure, shortened: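 cGMP-sensor HEK293/hNpr2 cells; 2% GloSensor reagent 2 h RT; compounds 30 min; baseline luminescence read; 1 nM hNppC agonist 20 min RT; final luminescence read by CCD camera. Antagonism = reduced post-agonist signal.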

[2] = molecular target: Parathyroid hormone/parathyroid hormone-related peptide receptor (Homo sapiens) (UniProt Q03431); test: qHTS for PTHR1 Agonists: Optimization Screen against the NCGC LOPAC library (AID 1347079); conditions: HEK293 GP2 PTHR1 GloSensor cAMP luminescence, 1 h; series mostly up to 57.1 µM;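 also: GloSensor cAMP luminescence in HEK-293 GP2 cells expressing human PTHR1 with IBMX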
Chain of Parathyroid hormone/parathyroid hormone-related peptide receptor (Homo sapiens) (Q03431 whole entry, looked up): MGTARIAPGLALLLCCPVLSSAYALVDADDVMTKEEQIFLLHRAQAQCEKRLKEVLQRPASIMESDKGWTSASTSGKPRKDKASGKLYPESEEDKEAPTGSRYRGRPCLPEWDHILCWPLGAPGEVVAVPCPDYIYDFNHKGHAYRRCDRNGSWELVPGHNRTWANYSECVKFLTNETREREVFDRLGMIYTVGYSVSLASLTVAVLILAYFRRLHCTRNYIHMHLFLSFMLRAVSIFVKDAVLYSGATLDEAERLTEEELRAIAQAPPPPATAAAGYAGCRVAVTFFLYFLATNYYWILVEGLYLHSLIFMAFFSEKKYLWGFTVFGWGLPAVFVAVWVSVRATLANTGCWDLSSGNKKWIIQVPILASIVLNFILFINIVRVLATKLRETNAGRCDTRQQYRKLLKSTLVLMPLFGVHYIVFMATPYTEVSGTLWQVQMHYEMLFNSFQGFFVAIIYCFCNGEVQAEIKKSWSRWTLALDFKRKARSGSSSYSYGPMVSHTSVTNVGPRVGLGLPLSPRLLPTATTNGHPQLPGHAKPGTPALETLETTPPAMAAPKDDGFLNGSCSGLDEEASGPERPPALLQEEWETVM
Procedure, shortened: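 Compounds were tested across a qHTS titration. PTHR1-expressing GP2 cells report cAMP rises via GloSensor luminescence after 1 hr compound exposure at 37C with IBMX present.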

[3] = qHTS of pediatric cancer cell lines to identify multiple opportunities for drug repurposing: Primary screen for TC32 cells (AID 1347089); conditions: TC32 Ewing sarcoma viability, CellTiter-Glo luminescence, 48 h; series mostly up to 45.8 µM; also: nearly all actives have a fitted effect of over 60% in size; also: potency is read from the fitted curve at half-maximal effect
Procedure, shortened: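 TC32 cells, 500-1,000/well in growth medium, compound-treated 48 h at 37 °C; viability from CellTiter-Glo luminescence. Primary screen: MIPE 11-point (0.78 nM–46 µM final), NPC 8-point (0.59 nM–46 µM final); confirmatory at 11-point dilutions.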

[4] = qHTS of pediatric cancer cell lines to identify multiple opportunities for drug repurposing: Primary screen for DAOY cells (AID 1347090); conditions: DAOY medulloblastoma viability, CellTiter-Glo luminescence, 48 h; series mostly up to 46 µM; also: nearly all actives have a fitted effect of over 55% in size; also: potency is read from the fitted curve at half-maximal effect
Procedure, shortened: (§1)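 Eight- or eleven-point concentration series, 48 h treatment at 37 degrees C in growth media; readout CellTiter-Glo luminescence. Potency and efficacy were taken from the concentration-response curves.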

[5] = qHTS of pediatric cancer cell lines to identify multiple opportunities for drug repurposing: Primary screen for SJ-GBM2 cells (AID 1347091); conditions: SJ-GBM2 viability, CellTiter-Glo luminescence, 48 h; series mostly up to 46 µM; also: potency is read from the fitted curve at half-maximal effect
Procedure, shortened: as §1

[6] = qHTS of pediatric cancer cell lines to identify multiple opportunities for drug repurposing: Primary screen for A673 cells (AID 1347092); conditions: A673 Ewing sarcoma viability, CellTiter-Glo ATP luminescence, 48 h; series mostly up to 46 µM; also: nearly all actives have a fitted effect of over 45% in size; also: potency is read from the fitted curve at half-maximal effect
Procedure, shortened: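 A673 cells (500-1,000 cells/well) were treated 48 hours at 37 degrees C with compounds at 11-point (0.78 nM to 46 µM) or 8-point (0.59 nM to 46 µM) dilutions. Viability read by CellTiter-Glo luminescence; concentration-response curves fitted.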

[7] = NS1 protein of Zika virus - qHTS assay to identify small molecule inhibitors in human HEK 293 cells (AID 1347053); conditions: HEK293 ZIKV MR766 infection, NS1 TR-FRET, 24 h; series mostly up to 46.1 µM; also: nearly all actives have a fitted effect of over 55% in size
Procedure, shortened: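 HEK 293 cells pretreated with compound for 1 h, then infected with ZIKV MR766 (MOI 0.5) for 24 h at 37 C. NS1 detected by TR-FRET with two anti-NS1 antibodies; normalized to uninfected (0%) and infected (100%) wells.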

[8] = molecular target: T1, Tyrosine-protein phosphatase non-receptor type substrate 1 (Homo sapiens) + Leukocyte surface antigen CD47 (Homo sapiens) (UniProt P78324+Q08722); test: CD47-SIRPalpha protein protein interaction - Alpha assay qHTS validation (AID 1347059); conditions: AlphaScreen CD47-His/biotin-SIRPalpha binding, LOPAC; series mostly up to 38.3 µM;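 also: bead proximity luminescence from CD47 binding SIRPalpha after compound preincubation with SIRPalpha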; also: potency is read from the fitted curve at half-maximal effect
T1 sequence (P78324 whole entry, looked up, the tested form may be a part): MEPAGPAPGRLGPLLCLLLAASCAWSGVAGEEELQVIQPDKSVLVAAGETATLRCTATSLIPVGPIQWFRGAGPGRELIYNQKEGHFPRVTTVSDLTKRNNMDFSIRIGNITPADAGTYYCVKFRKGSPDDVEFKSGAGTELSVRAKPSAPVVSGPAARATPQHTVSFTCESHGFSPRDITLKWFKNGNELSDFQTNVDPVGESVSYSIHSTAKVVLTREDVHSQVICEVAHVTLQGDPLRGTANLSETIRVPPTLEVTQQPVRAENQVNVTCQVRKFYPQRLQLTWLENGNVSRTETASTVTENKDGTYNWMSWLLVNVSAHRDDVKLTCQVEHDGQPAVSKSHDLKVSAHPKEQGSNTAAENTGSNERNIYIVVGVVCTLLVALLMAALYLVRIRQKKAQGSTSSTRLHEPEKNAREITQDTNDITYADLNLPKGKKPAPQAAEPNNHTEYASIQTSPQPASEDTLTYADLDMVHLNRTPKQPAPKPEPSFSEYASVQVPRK
T1 sequence (Q08722 whole entry, looked up, the tested form may be a part): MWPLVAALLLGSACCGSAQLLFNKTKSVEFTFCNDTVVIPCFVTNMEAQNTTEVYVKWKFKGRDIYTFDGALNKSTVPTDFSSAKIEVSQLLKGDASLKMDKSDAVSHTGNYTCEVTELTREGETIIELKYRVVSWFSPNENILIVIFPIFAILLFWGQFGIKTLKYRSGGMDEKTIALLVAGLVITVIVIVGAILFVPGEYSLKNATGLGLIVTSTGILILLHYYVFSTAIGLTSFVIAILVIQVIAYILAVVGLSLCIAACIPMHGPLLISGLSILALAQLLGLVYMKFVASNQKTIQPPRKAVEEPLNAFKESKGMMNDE
Procedure, shortened: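 Soluble extracellular domains: Avi-tag biotinylated SIRPalpha (25 nM) preincubated 30 min RT with compound, then 6His-CD47 (12.5 nM) 30 min; Ni-NTA acceptor and streptavidin donor beads (10 ug/mL) 30 min, AlphaScreen read. PBS pH 7.4, 0.05% IGEPAL.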

[9] = molecular target: T1, Tyrosine-protein phosphatase non-receptor type substrate 1 (Homo sapiens) + Leukocyte surface antigen CD47 (Homo sapiens); test: CD47-SIRPalpha protein protein interaction - LANCE assay qHTS validation (AID 1347057; active = well fitted curve in the direction sought with a large enough effect in the signal ratio, with a control signal flat, not every such curve was filed as active; the % refers to the signal ratio); conditions: Recombinant CD47-His / biotin-SIRPalpha, TR-FRET ratio; series mostly up to 38.3 µM
Procedure, shortened: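 First, His-tagged CD47 and Eu-labelled anti-His antibody met the compound for 30 min; next, site-specifically biotinylated SIRPalpha was added for 30 min; finally streptavidin-APC was added before reading the TR-FRET ratio.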

[10] = molecular target: T1, Tyrosine-protein phosphatase non-receptor type substrate 1 (Homo sapiens) + Leukocyte surface antigen CD47 (Homo sapiens); test: CD47-SIRPalpha protein protein interaction - HTRF assay qHTS validation (AID 1347058; active = well fitted curve in the direction sought with a large enough effect in the signal ratio, not every such curve was filed as active; the % refers to the signal ratio); conditions: TR-FRET HTRF CD47-His / biotin-SIRPalpha binding, ratio 665/615; series mostly up to 38.3 µM
Procedure, shortened: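 TR-FRET read (Ch1/Ch2 ratio) of soluble extracellular CD47 and Avi-biotinylated SIRPalpha domains in PBS pH 7.4 with 0.05% IGEPAL; 7-point compound titration. Sequential 30 min room-temperature steps; non-biotinylated SIRPalpha as control inhibitor.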

Row | SMILES | Potency [1] | outcome [2] | Potency [3] | Potency [4] | Potency [5] | Potency [6] | outcome [7] | Potency [8] | outcome [9] | outcome [10]
1 | C[n+]1cc2c3c(ccc2c2ccc4cc5c(cc4c21)OCO5)OCO3 | 2.61 µM (active) | inactive | 3.25 µM (active) | 2.31 µM (active) | 1.16 µM (active) | 1.16 µM (active) | – | – | – | –
2 | NS(=O)(=O)c1cc2c(cc1Cl)NC(C1CC3C=CC1C3)NS2(=O)=O (configuration not stated) | inactive | inactive | inactive | – | inactive | inactive | inactive | inactive | – | –
3 | CCN1CCc2nc(N)oc2CC1 | inactive | inactive | inactive | inactive | inactive | inactive | inactive | inactive | – | –
4 | Cc1scc2c1N(C(=O)CN1CCN(C)CC1)c1ccccc1NC2=O | inactive | inactive | inactive | inactive | inactive | inactive | inactive | inactive | – | –
5 | CN(C)CCCN1c2ccccc2Sc2ccccc21 | – | inactive | inactive | inactive | – | – | inactive | inactive | inactive | inactive
6 | COCC(=O)O[C@]1(CCN(C)CCCc2nc3ccccc3[nH]2)CCc2cc(F)ccc2[C@@H]1C(C)C | – | inactive | – | – | – | – | inactive | inactive | inactive | inactive
7 | CN(C)CCCN1c2ccccc2Sc2ccc(C(F)(F)F)cc21 | – | inactive | – | inactive | – | – | inactive | – | – | –
8 | CNCCCN1c2ccccc2CCc2ccccc21 | – | inactive | inactive | inactive | – | – | inactive | inactive | inactive | inactive
9 | CCn1nc(C(=O)O)c(=O)c2cc3c(cc21)OCO3 | inactive | inactive | inactive | inactive | inactive | inactive | inactive | inactive | – | –
10 | Cc1ccc(Cl)c(Nc2ccccc2C(=O)O)c1Cl | inactive | inactive | inactive | – | – | inactive | inactive | inactive | – | –
11 | CSc1ccc(C(=O)c2[nH]c(=O)[nH]c2C)cc1 | inactive | – | inactive | inactive | inactive | inactive | inactive | inactive | – | –
12 | CC(=O)Oc1cc(C(C)C)c(OCCN(C)C)cc1C | inactive | inactive | inactive | inactive | inactive | inactive | inactive | – | – | –
13 | NC(=Nc1ccccc1)Nc1ccccc1 | – | – | inactive | – | inactive | inactive | inactive | – | – | –
14 | CC(=O)[C@]1(O)Cc2c(O)c3c(c(O)c2[C@@H](O[C@H]2C[C@H](N)[C@H](O)[C@H](C)O2)C1)C(=O)c1ccccc1C3=O | inactive | inactive | 0.47 µM (active) | – | – | 0.422 µM (active) | inactive | 16.5 µM (active) | – | –
15 | C[C@]12C=CC(=O)C=C1CC[C@H]1[C@@H]3C[C@@H](O)[C@](O)(C(=O)CO)[C@@]3(C)C[C@H](O)[C@@]12F | inactive | inactive | inactive | – | inactive | inactive | inactive | – | – | –
16 | Cc1cccc(C)c1NC(=O)C(C)N (configuration not stated) | inactive | inactive | inactive | – | inactive | inactive | inactive | inactive | – | inactive
17 | O=C1NCN(c2ccccc2)C12CCN(CCCC(c1ccc(F)cc1)c1ccc(F)cc1)CC2 | inactive | inactive | – | – | 23.7 µM (active) | – | inactive | – | – | –
18 | Nc1ncn([C@@H]2O[C@H](CO)[C@@H](O)[C@H]2O)c(=O)n1 | inactive | inactive | 11.8 µM (active) | – | – | 6.68 µM (active) | – | inactive | – | inactive
19 | Cc1nnc(SCC2=C(C(=O)O)N3C(=O)[C@@H](NC(=O)Cn4cnnn4)[C@H]3SC2)s1 | inactive | inactive | inactive | – | inactive | inactive | inactive | inactive | – | inactive
20 | CCNC(=O)N1CCN(CCCC(c2ccc(F)cc2)c2ccc(F)cc2)CC1 | – | inactive | inactive | – | inactive | inactive | inactive | inactive | inactive | inactive
21 | CC(=O)OC(C)C[N+](C)(C)C (configuration not stated) | inactive | inactive | – | inactive | inactive | inactive | inactive | inactive | – | inactive
22 | c1ccc2c(c1)CCCC2C1=NCCN1 (configuration not stated) | inactive | inactive | inactive | – | inactive | inactive | inactive | – | – | inactive
23 | OCCN1CCN(CCCN2c3ccccc3C=Cc3ccccc32)CC1 | – | inactive | inactive | inactive | inactive | inactive | inactive | inactive | – | inactive
